Over roughly 33,000 sequences, “E-score (-0.5 to 0.5)” has its median near -0.035; the highest 2% begin near 0.35. The full list was thinned out, with the highest values kept by preference.

The experiment deals with T1, Pdr3 (UniProt P33200).
T1 sequence: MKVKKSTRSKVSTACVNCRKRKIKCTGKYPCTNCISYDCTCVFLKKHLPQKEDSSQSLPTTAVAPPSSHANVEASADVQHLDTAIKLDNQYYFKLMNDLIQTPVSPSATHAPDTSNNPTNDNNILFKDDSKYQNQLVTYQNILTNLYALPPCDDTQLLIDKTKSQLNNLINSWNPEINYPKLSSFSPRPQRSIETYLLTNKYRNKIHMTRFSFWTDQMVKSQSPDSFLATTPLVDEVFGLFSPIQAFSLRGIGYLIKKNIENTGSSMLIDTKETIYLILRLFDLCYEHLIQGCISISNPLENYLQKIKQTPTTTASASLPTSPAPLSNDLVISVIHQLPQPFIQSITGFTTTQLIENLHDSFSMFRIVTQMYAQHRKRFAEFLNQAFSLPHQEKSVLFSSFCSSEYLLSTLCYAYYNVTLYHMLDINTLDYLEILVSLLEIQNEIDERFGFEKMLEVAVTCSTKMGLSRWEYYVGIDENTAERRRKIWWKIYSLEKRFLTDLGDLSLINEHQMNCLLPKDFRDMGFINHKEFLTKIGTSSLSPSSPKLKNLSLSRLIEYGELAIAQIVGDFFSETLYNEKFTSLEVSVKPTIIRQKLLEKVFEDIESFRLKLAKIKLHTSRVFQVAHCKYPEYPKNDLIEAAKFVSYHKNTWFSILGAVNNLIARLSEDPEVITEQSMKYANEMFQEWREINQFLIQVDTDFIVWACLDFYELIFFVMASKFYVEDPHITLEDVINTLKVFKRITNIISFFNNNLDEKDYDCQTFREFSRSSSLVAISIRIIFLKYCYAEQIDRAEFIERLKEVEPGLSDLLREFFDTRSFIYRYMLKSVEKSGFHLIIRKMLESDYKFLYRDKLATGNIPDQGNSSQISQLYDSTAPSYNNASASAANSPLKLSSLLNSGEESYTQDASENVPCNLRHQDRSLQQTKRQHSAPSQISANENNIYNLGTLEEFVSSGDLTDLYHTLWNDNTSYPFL
The experiment in a line: PBM E-score (8-mer binding enrichment) (E-score (-0.5 to 0.5)); higher = stronger / more preferred TF binding. The following applies: protein concentration: 200 nM; construct: GST-full length. How it is done:
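Universal 'all 10-mer' protein binding microarrays (Agilent AMADID 015681) probed with GST-tagged S. cerevisiae TFs (full-length or DBD) made by in vitro transcription/translation (PURExpress), about 100-200 nM. Bound TF was detected with fluorescent anti-GST. Each ungapped 8-mer (which stands for itself and its reverse complement) is scored by the PBM enrichment score (E-score), a modified Wilcoxon-Mann-Whitney statistic from -0.5 to +0.5, computed with the Universal PBM Analysis Suite. Scale: above 0.35 generally sequence-specific binding.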
As to TGAACGAA, the “PBM E-score” value stood at -0.195.

For the sequence CTAACGAA, the “PBM E-score” value turned out to be -0.0337. Under ACTTCCGG stands 0.42. To AATCCCGC belongs 0.333; to CCTTCCGA, 0.323. To TCGACCGA belongs 0.0776; to ACGCGGCC, 0.0489; to ATGTTCGC, -0.165. With CCTTTCCG, the “PBM E-score” value came to 0.387.

In the case of CCACCACC, the “PBM E-score” value was -0.0836. Under ATCGGACG stands 0.209; under ATCCCCGG, 0.386; under AGCGCGGC, 0.107.

With CCGGAGTC, the “PBM E-score” value came to 0.384. Under ATCCCAGG stands 0.113. On to CCGGAACC, for which the “PBM E-score” value turned out to be 0.476. With TAAATTAA, the “PBM E-score” value stood at 0.0873. Turning to AGTTCTAA, the “PBM E-score” value was determined as 0.00941.

Consider CAGATGCA, for which the “PBM E-score” value worked out at -0.278. To ATCCGGAA belongs 0.464. With GCTGGTAC, the “PBM E-score” value amounted to 0.029. For the sequence CATCCCCC, the “PBM E-score” value is 0.0287. Under TAGCCGAA stands 0.0812; under ACGGAACT, 0.48. To ACATCCGG belongs 0.378. On to ATAGATTA, for which the “PBM E-score” value is -0.0055. Under AGCGGAAC stands 0.457.

GCGCCCCC: the “PBM E-score” value is -0.146. CACTCGCG: the “PBM E-score” value was found to be 0.0224.

As for AGCTCCCT, the “PBM E-score” value amounted to -0.178.

CTCGCAAA: the “PBM E-score” value amounted to -0.131. Regarding CATGAGTA, the “PBM E-score” value was determined as -0.168. Under ATCCTGGG stands -0.104; under AAGCCGGA, 0.392.

Consider AGAGGAAC, for which the “PBM E-score” value was -0.066. Under ATCCAATG stands -0.208; under AGGCGCCG, 0.161; under CGCGGGCA, 0.397.

Turning to AGTTGCCG, the “PBM E-score” value amounted to 0.196. Under AATATTCG stands 0.0118. Turning to CTCGGATC, the “PBM E-score” value is 0.386. Under ATAATCAT stands 0.0794; under ACACGGCC, 0.14. To TAGTCCCA belongs -0.187; to ACCCATCA, -0.129.

ATAGCTAC: the “PBM E-score” value is -0.0621. CATGAAGC: the “PBM E-score” value was determined as 0.058. To CATTAGAG belongs -0.234; to CCGAACAG, 0.0662; to GAGCCGGC, 0.324. For the sequence ACCTACGC, the “PBM E-score” value worked out at -0.0495. As to GAGCCGGA, the “PBM E-score” value was 0.362.

With AAGGGCAC, the “PBM E-score” value was -0.157. With AGGAAGAA, the “PBM E-score” value was -0.186. To CTTGCGGA belongs 0.137; to GGTATTCA, 0.0285. Under ATCCCAAA stands 0.0137. To CAAGGGCA belongs -0.0651; to AAACGGAA, 0.469.

For the sequence CAGAAACG, the “PBM E-score” value was 0.0256.

Turning to AACCTAGA, the “PBM E-score” value was determined as 0.11.

As for AAAGGGAT, the “PBM E-score” value was -0.154. Under CGCGAAAC stands -0.00744; under CCCGCCCA, 0.231. Under GTTCCACA stands 0.0178; under AATCGGAA, 0.445; under TAGCCGCA, -0.0883. As to AATCCAGA, the “PBM E-score” value stood at 0.127. Turning to AATTCCCG, the “PBM E-score” value is 0.298. As for ACCAGTAT, the “PBM E-score” value stood at 0.0888.

Regarding AGAACGTA, the “PBM E-score” value turned out to be -0.0336. Take GATTCCGA: the “PBM E-score” value stood at 0.454. Turning to ACCCGGGA, the “PBM E-score” value was 0.448. Regarding GGGCGGAA, the “PBM E-score” value was 0.414. For AGATTACA, the “PBM E-score” value was -0.107. Turning to TACGGGCA, the “PBM E-score” value came out at 0.00013. Under TAGTTGGA stands -0.0882.

With ACTACGCA, the “PBM E-score” value is -0.236. As for CACCGGAG, the “PBM E-score” value was 0.253. On to CCCGATCG, for which the “PBM E-score” value was 0.234. In the case of ACTAGCCG, the “PBM E-score” value amounted to 0.105.

Consider AGGCCGGA, for which the “PBM E-score” value was 0.256.

Take CGAATCCA: the “PBM E-score” value was 0.0811. With ATCGGCAT, the “PBM E-score” value was determined as 0.175. Under AGGAAGTC stands -0.162; under GAGCGTCC, -0.174; under CGTTCCGC, 0.453. Turning to CAATCCCG, the “PBM E-score” value amounted to 0.392. As to GTGGAAGA, the “PBM E-score” value is -0.0507. As to TAATCGGA, the “PBM E-score” value was 0.324.

Turning to CGCGGGAC, the “PBM E-score” value came to 0.444.

As to ATCCGAAG, the “PBM E-score” value came to 0.22.

Consider GTTCCTCA, for which the “PBM E-score” value was 0.0277. With CTCGGGAA, the “PBM E-score” value is 0.301. Under AACCCTGT stands -0.104.

In the case of AAATAGTA, the “PBM E-score” value was 0.152. Under CCAGTGCC stands -0.1; under GTCGGATA, 0.218. To ATTTTGGC belongs 0.16. Regarding AAGACTAC, the “PBM E-score” value turned out to be -0.188.

Regarding CAGAACGC, the “PBM E-score” value stood at 0.0429.

(Values after the supplement of paper PMC3334620.)
